# Source: PubChem
# LASV entry inh: inhibitors of Lassa virus binding or cell entry | Lassa virus pseudotype entry inhibition, cell reporter | Potency, µM (series often up to 37.9 µM), for the others: at the highest dose activity change, negative = inhibition, most hits filed as inhibitors | 300,000 tested, 1.2% active | AID 540256; calls by dose curve; tested in HEK293 cells; note: potency is the fitted concentration of half-maximal effect; nearly all actives have a fitted effect of over 50% in size
# Vaccinia Venus: vaccinia inhibition (Venus reporter). Vaccinia virus Venus reporter expression, fluorescence. Potency, µM (titrated, usually from 36.5 µM), inactives show at the highest dose activity change, negative = inhibition, actives largely listed as inhibitors. 330,000 tested, 0.46% active. AID 720580; calls by dose curve; tested in A549 cells; note: potency is the fitted concentration of half-maximal effect; nearly all actives have a fitted effect of over 30% in size
# Vaccinia mCherry: inhibitors of vaccinia virus infection (mCherry reporter signal). Vaccinia virus mCherry reporter infection, fluorescence. Potency, µM (top dose mostly 36.5 µM), for the others: at the top dose activity change, negative = inhibition, usual class: inhibitors. 310,000 tested, 0.63% active. AID 720579; calls by dose curve; tested in A549 cells; note: potency is the fitted concentration of half-maximal effect; nearly all actives have a fitted effect of over 35% in size
# FMDV antiviral: blocks foot and mouth disease virus; 410,000 tested, 1.2% active; FMDV antiviral cell-based qHTS; Potency, µM (doses to about 57.9 µM), inactives show at the highest dose activity change, negative = inhibition, actives largely listed as inhibitors; calls by dose curve; tested in HEK293T cells; note: read-out not given here; potency is the fitted concentration of half-maximal effect; nearly all actives have a fitted effect of over 45% in size
# Marburg entry inh: blocks Marburg virus binding to or entry into cells | Marburg virus pseudotyped entry inhibition, cell reporter | Potency, µM (titrated, usually from 37.8 µM), without a hit: at the highest dose activity change, negative = inhibition, actives largely listed as inhibitors | 300,000 tested, 1.8% active; calls by dose curve; tested in HEK293 cells; note: potency is the fitted concentration of half-maximal effect
# HCMV inh: inhibitors of human cytomegalovirus; activity change, negative = inhibition, % at 57.5 µM; AID 1259415; 410,000 tested, 4.5% active; HFF cells, HCMV-luciferase reporter, 72 h; active compounds read low; in the data active = activity change below about -60%; inconclusive = no clear call, values can overlap the other calls; inactive = above about -39%
#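 Human foreskin fibroblasts infected with luciferase-reporter HCMV at MOI 1 PFU/cell, compounds at two doses. Luciferase measured 72 h post infection; normalized to buffer-only basal and Salinomycin (10uM) controls.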
# Numbers without * were called inactive; i = inactive; ? = inconclusive; · = not tested or not shown; [ ] = dose if it differs, or a comment. A selection: hits, their analogues and other compounds. The true share with any hit is near 6.5%. % is set by controls: 0 for no effect and ±100 for the full control effect.
SMILES,LASV entry inh,Vaccinia Venus,Vaccinia mCherry,FMDV antiviral,Marburg entry inh,HCMV inh
Cc1nn(-c2ccc(N3CCCC3)nn2)c(C)c1CCC(=O)N1CCN(c2ccccc2)CC1,-7%[46.1 µM],-11%,-8%,-21%,·,?
C[C@@]12C(=O)Nc3cc(Cl)ccc3C(=O)N1[C@H]1c3cc(Br)ccc3OC[C@@H]1[C@@H]2c1ccccc1,·,-23%,-4%,-11%,·,-64*
O=C(Cc1ccc([N+](=O)[O-])cc1)Nc1ccc(Br)cn1,5%,-19%,?,13%,?,-61*
NC(=O)C1CCN(C2=C(NS(=O)(=O)c3ccccc3)C(=O)c3ccccc3C2=O)CC1,?,-16%,-27%,?,?,0
Cc1ccc(CN2C(=O)CCC2(C)c2nnnn2-c2ccc3c(c2)OCCO3)cc1 (stereo not given),·,6%,-8%,-9%,·,10
CCOc1ccc(NC(=O)CN(C)C(=O)c2cn(-c3ccc(C)cc3)nc2-c2cccc(OC)c2)cc1OCC,-29%,-17%,8%,-5%,11µM*,0
Cc1ccnc(NS(=O)(=O)c2ccc(NC(=O)C3CCCCC3)cc2)n1,8%,-9%,-10%,·,2%,-13
CC1=Nc2cc(C(=O)NCC3CCCO3)ccc2Sc2ccc(C)cc21 (stereo not given),·,·,·,11%,·,-72*
CC(C)(C)OC(=O)N1CCC(c2c(C(=O)NC3CCN(Cc4ccccc4)CC3)cnn2-c2ccc(F)cc2F)CC1,-9%[46.1 µM],-25%,-28%,-1%,·,0
Cc1c(C(=O)NCCN2CCOCC2)cnn1-c1nccc(-c2cc3ccccc3o2)n1,·,-12%,-6%,-21%,·,·
CC1OC(OC2C=C3CCC4C(CCC5(C)C(c6ccc(=O)oc6)CCC45O)C3(C)CC2)C(O)C(OC2OC(CO)C(O)C(O)C2O)C1O (stereo not given),?,0.0032µM*,0.28µM*,?,?,-97*
Cc1ccc(Cl)cc1N1CCN(CCNC(=O)Nc2ccc(Cl)cc2)CC1,18%[46.1 µM],-19%,-17%,?,?,-90*
Cn1c(NC(=O)C[n+]2cc(-c3ccccc3)n3c2CCC3)cc(=O)n(C)c1=O,3%,0%,-14%,-9%,1%,12
Cc1ccc2c(c1)c(/C=C/c1cc[n+](C)cc1)c(C)n2C,·,i,-23%,?,·,-98*
COc1ccc(/C=C/C(=O)Nc2cccc(S(=O)(=O)NC3=NCCCCC3)c2)cc1OC,·,·,·,40µM*,·,-16
CC(=O)C[n+]1cccc2cc(Cl)ccc21,·,10%,-13%,·,·,·
COc1ccc(C2/C(=C(/O)c3cnn(-c4ccccc4)c3C)C(=O)C(=O)N2CCN(C)C)cc1OC (stereo not given),17%[46.1 µM],5%,i,-13%,3%[46.1 µM],1
CC(C)n1c(N2CCN(CC(=O)NCc3cccs3)CC2)nc2ccccc21,10%,·,·,0%,?,-14
O=C(NCCN1Cc2ccccc2OC(c2ccsc2)C1)c1ccc2[nH]ccc2c1 (stereo not given),·,1%,-15%,1%,·,·
COc1ccccc1-c1ccnc(-n2ncc(C(=O)NCC3(N4CCOCC4)CCCC3)c2C)n1,·,-10%,-14%,-3%,·,·
Cc1cccc(C(=O)Nc2ccc(C(=O)/C=C/c3ccncc3)cc2)c1,?,-18%,i,11%,?,-101*
COc1cccc(Cn2c(=O)c(-c3cccs3)nc3cnc(N4CCNCC4)nc32)c1,·,·,·,13%,·,·
COc1cc2c(cc1OC)C(COc1ccc(F)cc1)N(C(=O)c1cccc(F)c1)CC2 (stereo not given),-19%[46.1 µM],-11%,-3%,-19%,·,-18
O=S(=O)(Nc1cccc(-c2cn3cccnc3n2)c1)c1ccc(-c2ccccc2)cc1,10%,-13%,·,0%,-20%,-77*
CCOc1cc(C(=O)N(Cc2nc(-c3ccc(C)cc3)no2)C(C)C)cc(OCC)c1OCC,24%[46.1 µM],-9%,-16%,?,-6%[46.1 µM],-83*
SMILES,LASV entry inh,Vaccinia Venus,Vaccinia mCherry,FMDV antiviral,Marburg entry inh,HCMV inh
CN1CCOc2cc(S(=O)(=O)N3CCN(c4nc(-c5cccs5)nc5ccccc45)CC3)ccc21,·,-19%,i,·,·,·
O=C(N/N=C/C(Br)=C\c1ccccc1)c1n[nH]c2c1CCC2,?,?,?,4%,?,-79*
Cc1nc2sc(C(c3ccco3)N3CCN(c4ccccc4)CC3)c(O)n2n1 (stereo not given),·,-20%,-20%,-11%,·,-100*
COc1cccc(C(=O)NCC(c2ccc(N(C)C)cc2)N2CCc3ccccc32)c1 (stereo not given),-9%[46.1 µM],0%,-5%,-16%,·,-68*
Brc1ccc2c(ccc[n+]2CCc2ccccc2)c1,·,-14%,-3%,·,·,·
CC[C@@H](C(=O)[C@@H](C)[C@@H](O)[C@H](C)CCc1ccc(C)c(O)c1C(=O)O)[C@H]1O[C@](CC)([C@H]2CC[C@](O)(CC)[C@H](C)O2)C[C@@H]1C,·,10µM*,?,28µM*,·,-99*
OCC[N+]1(CCc2ccccc2)CCOCC1,·,-5%,i,·,·,·
CCOC(=O)c1c(NC(=O)/C=C/C(=O)O)sc(C)c1-c1ccc(F)cc1,-22%,-27%,-24%,32µM*,-26%[46.1 µM],-11
Nc1ncc(S(=O)(=O)Nc2ccc(F)cc2F)cn1,2%[46.1 µM],-7%,-8%,5%,·,38
CCNC(=O)c1nn(-c2ccccc2C)nc1CO,12%[46.1 µM],-3%,-9%,-7%,7%[46.1 µM],47
CC1=C(O)C(=O)[C@H]2O[C@@H]2C1=O,·,·,·,11%,·,·
COc1cc(-c2nc3nc[nH]n3c2Nc2ccc(C(C)C)cc2)ccc1O,?,-6%,-13%,-12%,13%[46.1 µM],-68*
Cn1c(=O)oc2cc(S(=O)(=O)N3CCCC(C(=O)Nc4ccccn4)C3)ccc21 (stereo not given),·,-4%,14%,?,·,-23
CC(=O)C1=C(C)N(Cc2ccccc2)C(=O)NC1CCc1ccccc1 (stereo not given),17%[14.3 µM],·,·,·,?,·
CCn1cc(C(=O)NC2CCCc3c2cnn3-c2cccc(C)c2C)cn1 (stereo not given),·,·,·,·,·,-99*
CCOC(=O)c1nc(Nc2ccccc2)c2ccccc2n1,1%,·,·,?,4%,-16
Cc1nc2cccnc2n1-c1cccc(C(=O)N2CCN(c3cccc(Cl)c3)CC2)c1,?,-28%,?,25µM*,·,0
O=c1n(-c2ccccc2)c(=O)n2n1CC[C@@H]1/C(=N/OC[C@@H](O)COCc3ccco3)[C@H]3O[C@H]3[C@@H](O)[C@@H]12,·,·,·,·,-23%[14.2 µM],·
Cc1ccc(-c2ccc(=O)n(CC(=O)Nc3ccc(C)cc3Cl)n2)cc1,4%[46.1 µM],-3%,-11%,-20%,26%[46.1 µM],4
